For 17 compounds, inhibition results are on record in ChEMBL document CHEMBL1961873, “Compounds: GSK PKIS; Assays: Nanosyn kinase panel” (2012).

Experiment [1] concerns the target Serine/threonine-protein kinase 26 (Homo sapiens) (UniProt Q9P289). The note with it: at 1 µM.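 Also: mean inhibition of MST4 kinase activity, reported from the GSK PKIS inhibitor-set screening panel.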
Experiment [2] deals with Serine/threonine-protein kinase PAK 1 (Homo sapiens) (UniProt Q13153). To be noted: at 0.1 µM.
Sequence of Serine/threonine-protein kinase PAK 1 (Homo sapiens) (Q13153 whole entry): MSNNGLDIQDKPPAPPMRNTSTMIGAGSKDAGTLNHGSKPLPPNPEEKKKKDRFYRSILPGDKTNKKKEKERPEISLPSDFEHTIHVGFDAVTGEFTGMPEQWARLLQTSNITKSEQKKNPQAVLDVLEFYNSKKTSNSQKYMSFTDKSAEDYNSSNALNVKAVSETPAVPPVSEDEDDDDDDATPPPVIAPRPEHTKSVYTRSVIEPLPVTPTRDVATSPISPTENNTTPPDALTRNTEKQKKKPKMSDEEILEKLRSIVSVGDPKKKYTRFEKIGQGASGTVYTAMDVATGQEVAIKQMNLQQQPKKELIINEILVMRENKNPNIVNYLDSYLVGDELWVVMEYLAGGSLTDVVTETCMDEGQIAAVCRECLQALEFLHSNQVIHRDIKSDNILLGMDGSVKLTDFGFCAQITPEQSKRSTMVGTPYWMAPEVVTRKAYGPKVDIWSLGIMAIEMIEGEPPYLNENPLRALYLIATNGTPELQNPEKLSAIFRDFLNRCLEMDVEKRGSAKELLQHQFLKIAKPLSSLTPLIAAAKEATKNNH
Experiment [3] has the same target. The note with it: at 1 µM.
Experiment [4] has as its target Serine/threonine-protein kinase PAK 2 (Homo sapiens) (UniProt Q13177). To be noted: at 0.1 µM.
Experiment [5] shares this target. To be noted: at 1 µM.
The target of experiment [6] is Serine/threonine-protein kinase PAK 3 (Homo sapiens) (UniProt O75914). To be noted: at 0.1 µM.
Sequence of Serine/threonine-protein kinase PAK 3 (Homo sapiens) (O75914 whole entry, looked up): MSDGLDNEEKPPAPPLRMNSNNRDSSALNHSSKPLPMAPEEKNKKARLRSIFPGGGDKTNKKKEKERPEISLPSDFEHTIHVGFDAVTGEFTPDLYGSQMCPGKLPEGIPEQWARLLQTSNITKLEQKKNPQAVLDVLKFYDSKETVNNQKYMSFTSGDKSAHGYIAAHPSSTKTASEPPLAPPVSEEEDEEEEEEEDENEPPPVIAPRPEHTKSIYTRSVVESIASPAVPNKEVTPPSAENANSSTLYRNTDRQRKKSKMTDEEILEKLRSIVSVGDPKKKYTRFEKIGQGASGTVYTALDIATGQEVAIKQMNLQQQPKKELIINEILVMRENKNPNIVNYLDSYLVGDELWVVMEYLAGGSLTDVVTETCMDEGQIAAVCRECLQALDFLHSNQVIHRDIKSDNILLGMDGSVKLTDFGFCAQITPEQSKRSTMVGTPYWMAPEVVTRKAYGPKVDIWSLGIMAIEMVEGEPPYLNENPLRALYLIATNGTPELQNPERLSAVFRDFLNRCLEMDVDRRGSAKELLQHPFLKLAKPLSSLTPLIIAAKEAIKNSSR
For experiment [7] the target is unchanged. To be noted: at 1 µM.
The target in experiment [8] is Serine/threonine-protein kinase PAK 5 (Homo sapiens) (UniProt Q9P286). The note with it: at 0.1 µM.
Sequence of Serine/threonine-protein kinase PAK 5 (Homo sapiens) (Q9P286 whole entry, looked up): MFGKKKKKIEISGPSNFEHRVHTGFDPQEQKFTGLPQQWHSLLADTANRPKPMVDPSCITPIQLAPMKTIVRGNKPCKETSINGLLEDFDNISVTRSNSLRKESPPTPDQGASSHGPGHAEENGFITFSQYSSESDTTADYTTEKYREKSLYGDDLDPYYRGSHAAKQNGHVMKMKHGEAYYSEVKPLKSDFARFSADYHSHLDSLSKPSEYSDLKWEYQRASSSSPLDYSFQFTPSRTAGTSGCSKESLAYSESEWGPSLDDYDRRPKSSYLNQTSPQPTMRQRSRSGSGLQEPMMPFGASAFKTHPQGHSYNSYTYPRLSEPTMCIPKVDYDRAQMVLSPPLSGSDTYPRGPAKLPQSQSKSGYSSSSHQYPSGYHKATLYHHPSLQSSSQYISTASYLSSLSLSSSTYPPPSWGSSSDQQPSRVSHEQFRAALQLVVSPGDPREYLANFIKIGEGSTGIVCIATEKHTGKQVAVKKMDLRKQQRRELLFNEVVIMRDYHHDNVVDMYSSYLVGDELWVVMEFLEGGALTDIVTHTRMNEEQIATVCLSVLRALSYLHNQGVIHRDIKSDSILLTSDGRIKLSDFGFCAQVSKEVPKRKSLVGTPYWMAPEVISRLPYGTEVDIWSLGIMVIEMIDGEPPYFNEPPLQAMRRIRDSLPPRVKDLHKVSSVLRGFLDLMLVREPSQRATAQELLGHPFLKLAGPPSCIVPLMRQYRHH
For experiment [9] the target is unchanged. The note with it: at 1 µM.
Experiment [10] has as its target Serine/threonine-protein kinase PAK 6 (Homo sapiens) (UniProt Q9NQU5). To be noted: at 0.1 µM.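 Also: mean PAK6 inhibition reported from the GSK PKIS screen.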

Sequence of Serine/threonine-protein kinase PAK 6 (Homo sapiens) (Q9NQU5 whole entry, looked up): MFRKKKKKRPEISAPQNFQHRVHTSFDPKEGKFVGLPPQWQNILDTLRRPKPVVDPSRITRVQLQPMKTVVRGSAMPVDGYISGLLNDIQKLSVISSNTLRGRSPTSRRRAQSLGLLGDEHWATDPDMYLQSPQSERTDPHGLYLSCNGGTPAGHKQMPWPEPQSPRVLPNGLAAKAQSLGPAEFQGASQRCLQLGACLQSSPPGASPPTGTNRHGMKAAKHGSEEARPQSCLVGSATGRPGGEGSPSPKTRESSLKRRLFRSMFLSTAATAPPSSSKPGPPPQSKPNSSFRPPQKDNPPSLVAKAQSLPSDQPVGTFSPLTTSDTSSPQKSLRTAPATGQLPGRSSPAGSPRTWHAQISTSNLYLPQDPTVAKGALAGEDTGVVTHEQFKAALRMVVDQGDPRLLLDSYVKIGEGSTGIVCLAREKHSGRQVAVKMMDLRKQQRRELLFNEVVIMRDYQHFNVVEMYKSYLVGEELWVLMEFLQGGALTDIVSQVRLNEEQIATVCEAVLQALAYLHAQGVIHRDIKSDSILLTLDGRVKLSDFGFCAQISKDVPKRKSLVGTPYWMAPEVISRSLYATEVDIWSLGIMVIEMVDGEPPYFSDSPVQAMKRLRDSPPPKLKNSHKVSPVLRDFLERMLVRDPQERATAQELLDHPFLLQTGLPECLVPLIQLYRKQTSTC
Sequence of Serine/threonine-protein kinase 26 (Homo sapiens) (Q9P289 2-416 limits assumed): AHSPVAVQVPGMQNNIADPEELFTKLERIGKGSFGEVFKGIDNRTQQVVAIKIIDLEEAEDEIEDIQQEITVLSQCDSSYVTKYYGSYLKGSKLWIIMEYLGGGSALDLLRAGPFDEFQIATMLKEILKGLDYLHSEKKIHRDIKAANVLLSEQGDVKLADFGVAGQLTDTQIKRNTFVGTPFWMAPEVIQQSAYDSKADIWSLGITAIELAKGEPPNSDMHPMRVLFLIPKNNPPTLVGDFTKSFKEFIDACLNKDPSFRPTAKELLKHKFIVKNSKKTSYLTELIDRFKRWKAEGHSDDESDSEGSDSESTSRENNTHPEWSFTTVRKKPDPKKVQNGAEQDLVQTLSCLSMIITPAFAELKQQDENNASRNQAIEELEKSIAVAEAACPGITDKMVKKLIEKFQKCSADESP
Sequence of Serine/threonine-protein kinase PAK 2 (Homo sapiens) (Q13177 whole entry): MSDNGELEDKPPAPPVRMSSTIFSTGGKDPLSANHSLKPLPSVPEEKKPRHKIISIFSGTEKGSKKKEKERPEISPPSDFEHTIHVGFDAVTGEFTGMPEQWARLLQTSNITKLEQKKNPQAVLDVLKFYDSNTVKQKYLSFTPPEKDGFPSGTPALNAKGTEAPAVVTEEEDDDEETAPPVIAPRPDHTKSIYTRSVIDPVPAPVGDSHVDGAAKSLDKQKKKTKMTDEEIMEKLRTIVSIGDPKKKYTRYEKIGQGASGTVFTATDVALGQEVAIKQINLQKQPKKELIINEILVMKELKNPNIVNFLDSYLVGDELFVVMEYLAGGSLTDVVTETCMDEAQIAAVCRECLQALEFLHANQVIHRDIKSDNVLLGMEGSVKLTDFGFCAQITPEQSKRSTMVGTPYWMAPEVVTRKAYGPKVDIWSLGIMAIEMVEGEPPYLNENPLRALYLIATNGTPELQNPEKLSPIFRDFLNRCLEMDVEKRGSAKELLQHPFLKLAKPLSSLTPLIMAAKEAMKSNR

One may read the inhibition as the relative decrease from the control value, in per cent. `[O-][S+]1CCN(Cc2ccc(-c3ccc4ncnc(Nc5ccc(OCc6ccccc6)c(F)c5)c4c3)o2)CC1`: the inhibition in [1] is 5.46%; in experiment [2] it was 1.29%; in experiment [3], 5.06%; in [4], 0.28%; in experiment [5], -0.13%; in [6], 1.32%. Moreover, the inhibition was 1.96% in experiment [7], -1.94% in experiment [8], -2.2% in experiment [9] and 2.21% in experiment [10].
As to `COc1ccc2cc(-c3c(-c4ccncc4)nc(-c4ccc([S+](C)[O-])cc4)n3C)ccc2c1` (stereo not given), the inhibition in experiment [1] is -1.05%; in [2], 4.83%; in experiment [3], 2.57%; in experiment [4], 1.33%; in experiment [5] it was 1.31%; in experiment [6], 3.03%. The inhibition was 3.28% in experiment [7], -4.32% in experiment [8], -3.64% in experiment [9] and -2.25% in experiment [10].
For `CCn1c(-c2nonc2N)nc2ccncc21`, the inhibition in experiment [1] was 0.2%; in [2], 6.53%; in [3], 2.38%; in experiment [4], -0.38%; in experiment [5] it was 1.82%; in [6], 0.96%. In addition, the inhibition in experiment [7] was 1.02%; in experiment [8], -6.36%; in experiment [9] it was -8.04%; in [10], -9.63%.
On to `CC1=C(C(=O)Nc2ccc3[nH]ncc3c2)C(c2ccc(Cl)c(Cl)c2)CC(=O)N1` (stereo not given), for which the inhibition in [1] is -1.05%; in experiment [2], 2.74%; in [3], 3.36%; in experiment [4], 0.48%; in experiment [5], -0.06%; in experiment [6] it was 0.86%. Further, the inhibition in [7] is 0.53%; in experiment [8], 4.97%; in experiment [9] it was -3.2%; in experiment [10], 6.11%.
In the case of `Fc1cccc(COc2ccc(Nc3ncnc4sc(-c5cccs5)cc34)cc2Cl)c1`, the inhibition in [1] is -0.58%; in experiment [2] it was 1.63%; in experiment [3], 1.64%; in experiment [4], -0.69%; in experiment [5] it was -1.1%; in [6] it was -0.01%. Also, the inhibition was 2.7% in [7], -2.5% in [8], -7.05% in experiment [9] and -3.68% in experiment [10].
`O=C1Nc2ccc(C(=O)c3ccco3)cc2C1=Cc1cc(Cl)c(O)c(Cl)c1`: the inhibition in experiment [1] stood at 21.4%; in experiment [2] it was 1.1%; in experiment [3] it was 3.96%; in [4], 1.29%; in experiment [5], 0.81%; in [6], 2.57%. Besides, the inhibition came to 3.42% in experiment [7], 0.93% in experiment [8], 5.07% in experiment [9] and 1.03% in experiment [10].
With `COc1cc2ncn(-c3cc(OCc4ccccc4C(F)(F)F)c(C(N)=O)s3)c2cc1OC`, the inhibition worked out at 3.79% in [2]; 7.26% in [3]; 1.94% in experiment [4]; 1.77% in experiment [5]; 5.55% in experiment [6]; 5.02% in experiment [7]. In addition, the inhibition in [8] is 1.8%; in experiment [9], 2.59%; in experiment [10], -0.96%.
As for `CS(=O)(=O)CCNCc1ccc(-c2ccc3ncnc(Nc4ccc(OCc5cccc(F)c5)c(C(F)(F)F)c4)c3c2)o1`, the inhibition in experiment [1] was -0.76%; in experiment [2], 6.77%; in experiment [3] it was 8.2%; in [4], 1.44%; in [5] it was 1.87%; in experiment [6], 4.46%. Moreover, the inhibition is 3.99% in experiment [7], -0.07% in [9] and -1.22% in [10].
Turning to `Fc1cccc(COc2ccc(Nc3ncnc4cc(-c5ccc[nH]5)sc34)cc2Cl)c1`, the inhibition in [1] is 3.26%; in [2], 5.46%; in [3] it was 5.78%; in [4] it was -0.06%; in [5] it was -0.55%; in [7], 1.96%. In addition, the figures for the inhibition in experiment [9] and in experiment [10] were -0.78% and -2.21%, respectively.
On to `COC(=O)Nc1nc2cc(Oc3ccc(NC(=O)Nc4cccc(C(=O)O)c4)cc3)ccc2[nH]1`, for which the inhibition in experiment [1] was 3.41%; in experiment [2], 0.04%; in experiment [3], 2.31%; in experiment [4] it was -0.12%; in [5] it was -0.31%; in experiment [6], 0%. Further, the inhibition in experiment [7] is 0.98%; in experiment [8] it was 7.82%; in experiment [9], 3.29%; in [10] it was 3.13%.
With `Nc1nc(-c2ccc3c(c2)C(=Cc2cc(Br)c(O)c(Br)c2)C(=O)N3)cs1`, the inhibition in [1] was 15.5%; in experiment [2] it was 2.87%; in experiment [3], -1.51%; in [4], -2.22%; in experiment [5] it was -1.94%; in experiment [6], -4.94%. Besides, the inhibition in experiment [7] was -1.99%; in experiment [9], -3.15%; in [10], -5.26%.
`COc1cc2c(cc1Nc1nc(N3CCc4ccccc43)c3cc[nH]c3n1)N(C(=O)CN(C)C)CC2`: the inhibition in [1] came out at 4.16%; in experiment [2], 3.44%; in experiment [3], 4.36%; in experiment [4], 0.89%; in experiment [5] it was 1.19%; in [6], 1.31%. The inhibition in experiment [7] was 2.24%; in [8], 0.19%; in [9], -1.41%; in experiment [10] it was -3.46%.
Turning to `c1cnn2ncc(-c3ccnc(Nc4ccc5c(c4)OCCO5)n3)c2c1`, the inhibition in [1] is -0.78%; in experiment [2], 3.98%; in experiment [3], 4.56%; in experiment [4], 4.04%; in experiment [5] it was 3.37%; in experiment [6] it was 4.71%. In addition, the inhibition in [7] came to 4.73%; in [8], 8.91%; in experiment [9] it was 14.7%; in experiment [10], 2.92%.
For `CN(C)c1cc2c(Nc3ccc4nc(Cc5ccccc5)[nH]c4c3)ncnc2cn1`, the inhibition is -0.63% in experiment [1]; 8.36% in [2]; 8.45% in experiment [3]; 2.07% in [4]; 1.52% in experiment [5]; 6.44% in experiment [6]. In addition, the inhibition in experiment [7] is 7.25%; in [8], 9.58%; in [9], -7.55%; in experiment [10] it was 7.15%.
As for `Cc1ccc(C(=O)NC2CCCCC2)cc1-c1ccc(C(=O)NCC2CC2)cc1`, the inhibition is -1.45% in experiment [1]; 6.65% in experiment [2]; 4.6% in experiment [3]; 2.09% in [4]; 1.97% in experiment [5]; 4.22% in experiment [6]. In addition, the inhibition in experiment [7] is 4.44%; in experiment [8], 4.34%; in experiment [9], 13.6%; in [10], -2.81%.
On to `Cc1cccc(-c2n[nH]cc2-c2ccc3ncccc3n2)n1`, for which the inhibition in [1] is 2.02%; in [2] it was -2.12%; in [3] it was 3.22%; in [4], -2.02%; in [5], -0.91%; in experiment [6], 0.55%. In addition, the inhibition in [7] was 1.22%; in [8], -7.66%; in [9], -3.76%; in experiment [10], -5.68%.
With `CC(=O)Nc1cccc(C#Cc2cncnc2Nc2ccc(OCc3cccc(F)c3)c(Cl)c2)n1`, the inhibition in experiment [1] is 2.51%; in [2], 1.24%; in experiment [3], 0.67%; in experiment [4], -0.89%; in [5] it was -0.09%; in experiment [6] it was -0.61%. Moreover, the inhibition is -0.35% in experiment [7], 4.91% in experiment [8], 9.12% in experiment [9] and 10.8% in experiment [10].
